Compound activity as filed in PubChem.
GLS inhibitor: inhibitors of human glutaminase (GLS); O94925; GLS enzymatic activity, qHTS titration; Potency, µM (top dose mostly 45.5 µM), without a hit: at the highest dose activity change, negative = inhibition, usual class: inhibitors; actives 0.21% (n = 410,000); AID 624170; further: on the % scale 0 is the no-effect control and ±100 the full control effect
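hKGA in 45 mM KH2PO4 (pH 8.2), 0.02% Tween-20 with compound, then 1mM L-Glutamine (stock as added) plus glutamate oxidase/HRP/Amplex red coupling mix. Fluorescence read initially and after 30 min at RT; signal change reflects glutamate formation.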
G9a block: G9a (human) methyltransferase inhibition | Potency, µM (series often up to 102 µM), for inactives: at the highest dose activity, negative = inhibition, actives largely listed as inhibitors | actives 8.8% (n = 350,000) | Q96KQ7 | G9a H3K9 monomethylation, AlphaScreen, 2 h; further: on the % scale 0 is the no-effect control and ±100 the full control effect; nearly all actives have a fitted effect of over 75% in size
Target sequence (Q96KQ7 913-1193 limits assumed): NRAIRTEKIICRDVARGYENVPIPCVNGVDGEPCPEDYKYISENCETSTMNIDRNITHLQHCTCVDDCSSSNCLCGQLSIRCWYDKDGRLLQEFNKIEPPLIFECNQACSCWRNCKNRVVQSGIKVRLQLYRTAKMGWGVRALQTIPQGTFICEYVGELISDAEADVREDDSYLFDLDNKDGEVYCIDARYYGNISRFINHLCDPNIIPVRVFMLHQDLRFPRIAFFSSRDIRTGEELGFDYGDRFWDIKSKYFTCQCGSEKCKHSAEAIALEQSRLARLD
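Quantitative HTS format: methyltransferase activity on a biotin-tagged H3K9 peptide is measured by AlphaScreen, using a rabbit anti-monomethyl-H3K9 antibody with streptavidin donor and anti-IgG acceptor beads. Final levels are 20 nM enzyme, 500 nM peptide, 20 uM SAM; 2 h RT.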
JMJD2A Tudor: JMJD2A Tudor domain (human) inhibition; O75164; Potency, µM (series often up to 114 µM), for inactives: top-dose activity change, negative = inhibition, hits mostly inhibitors; AlphaScreen JMJD2A-Tudor / H3K4me3 peptide binding; actives 4.4% (n = 390,000); further: on the % scale 0 is the no-effect control and ±100 the full control effect; nearly all actives have a fitted effect of over 50% in size
HP1b chromo inh: inhibitors of HP1-beta chromodomain binding to methylated histone tails. actives 0.56% (n = 390,000). Potency, µM (series often up to 114 µM), inactives show top-dose activity change, negative = inhibition, hits mostly inhibitors. AlphaScreen HP1-beta / biotin-H3K9me3 peptide binding. P83916; further: nearly all actives have a fitted effect of over 70% in size
Target sequence (P83916 whole entry, looked up): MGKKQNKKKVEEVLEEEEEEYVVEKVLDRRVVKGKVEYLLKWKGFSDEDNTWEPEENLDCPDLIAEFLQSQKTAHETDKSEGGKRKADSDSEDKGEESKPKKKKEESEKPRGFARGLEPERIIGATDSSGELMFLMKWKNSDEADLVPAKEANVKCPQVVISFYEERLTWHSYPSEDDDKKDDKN
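AlphaScreen: HP1-beta (50 nM) preformed 30 min with biotin-H3(1-18)K9me3 peptide (50 nM) in PBS pH 7.4, 0.01% Tween-20. Compound added for 30 min at RT, then streptavidin donor/nickel chelate acceptor beads (10 ug/mL) for 30 min.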
L3MBTL1 block: blocks human L3MBTL1 | AID 485360 | actives 0.66% (n = 230,000) | Q9Y468 | AlphaScreen L3MBTL1–H3K9me1 peptide binding | Potency, µM (titrated, usually from 57.1 µM), for the others: at the top dose activity, negative = inhibition, actives largely listed as inhibitors; further: on the % scale 0 is the no-effect control and ±100 the full control effect; nearly all actives have a fitted effect of over 60% in size
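First, the protein-peptide complex forms for 30 min at room temperature (L3MBTL1 50 nM, biotinylated H3K9me1 peptide 75 nM). Next, compounds are pin-transferred and incubated 30 min. Finally, AlphaScreen beads are added and read after 30 min.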
BAZ2B inh: blocks human BAZ2B; Q9UIF8; AlphaScreen BAZ2B-H3K14Ac peptide displacement; Potency, µM (doses to about 114 µM), without a hit: at the top dose activity change, negative = inhibition, actives largely listed as inhibitors; actives 4.4% (n = 360,000); AID 504333; further: on the % scale 0 is the no-effect control and ±100 the full control effect; nearly all actives have a fitted effect of over 60% in size
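AlphaScreen luminescence quantifies BAZ2B engagement of H3K14Ac peptide; the protein and biotinylated peptide are both at 50 nM final, buffer PBS pH 7.4 with 0.01% Tween-20, all steps at room temperature.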
The depositor's hits bear a star; [ ] = dose if it differs, or a comment. Only some compounds are listed: those with a hit (about 10% of all), similar ones and a draw of the others. The call rests on the fitted dose curve; in most records, active means well fitted curve in the direction sought with a large enough effect; inconclusive means small, poorly fitted or top-dose-only effect, or another doubt; inactive means no such curve, though single readings can be large; an effect the other way counts as inactive or inconclusive. Potency means the concentration at half of the fitted maximal effect.

O=c1c(-c2ccco2)[n+]([O-])c2ccccc2n1OCc1c(F)cccc1F was read as GLS inhibitor -19%, JMJD2A Tudor -13%, HP1b chromo inh 11%, L3MBTL1 block 5% and BAZ2B inh -3%.
`COc1ccc(-c2cc(OC(=O)c3cccc(Cl)c3)c3c(C)oc(C)c3c(=O)c2)cc1` gave GLS inhibitor 22%, G9a block 14µM*, JMJD2A Tudor inconclusive, HP1b chromo inh 1% and BAZ2B inh 50µM*.
Screening CCOC(=O)/C(=N/Nc1ccc(OC)cc1)N1CCCc2ccccc21 returned GLS inhibitor inconclusive, G9a block 22µM*, JMJD2A Tudor inconclusive, HP1b chromo inh 71µM*, L3MBTL1 block -1% and BAZ2B inh 28µM*.
Nc1cc2c(cc1C(=O)c1ccccc1)OCCO2 was read as GLS inhibitor 20%, JMJD2A Tudor inconclusive, HP1b chromo inh -34%, L3MBTL1 block -22% and BAZ2B inh 40µM*.
Screening O=C(O)c1ccccc1NC(=S)NC(=O)c1cccc2ccccc12 returned GLS inhibitor 0%, G9a block 50µM*, JMJD2A Tudor -10%, HP1b chromo inh -2%, L3MBTL1 block -1% and BAZ2B inh inconclusive.
`COC(=O)C1=CN(C(C)C)C=C(C(=O)OC)C1c1cccc(OC)c1` gave GLS inhibitor 18%, G9a block 52%[12.7 µM], JMJD2A Tudor 63%, HP1b chromo inh 87%, L3MBTL1 block 27% and BAZ2B inh 24%.
`O=[N+]([O-])c1cc(S(=O)(=O)Nc2ccccc2)ccc1N1CCN(c2ccccc2)CC1` gave GLS inhibitor 2%, G9a block 32µM*, JMJD2A Tudor 10µM*, HP1b chromo inh inconclusive, L3MBTL1 block inconclusive and BAZ2B inh 40µM*.
Screening CCCCCCCCCCCCCCCCC(C(=O)O)C(O)(CC(=O)O)C(=O)O (stereo not given) returned GLS inhibitor -5% and G9a block -40%[12.7 µM].
`FC(F)(F)c1cccc(N2CCN(c3nc4ccccc4n4cnnc34)CC2)c1` gave GLS inhibitor 3%, G9a block 6%[59 µM], JMJD2A Tudor -7%, HP1b chromo inh 41% and BAZ2B inh 2%.
Screening Cn1c(NN)nc2c1c(=O)n(Cc1ccccc1)c(=O)n2C returned GLS inhibitor inconclusive, G9a block 28µM*, JMJD2A Tudor -36%, HP1b chromo inh -3% and BAZ2B inh inconclusive.
COc1ccc(-c2nc(CSCC(=O)N3CCN(c4ccc(OC)cc4)CC3)c(C)o2)cc1 was read as GLS inhibitor 4%, G9a block 11µM*, JMJD2A Tudor inconclusive, HP1b chromo inh -19% and BAZ2B inh 35µM*.
Screening O=C(NCCc1ccccc1)c1nnc(Cc2cccc(F)c2)o1 returned GLS inhibitor -15%, G9a block 42%[59 µM], JMJD2A Tudor 49%, HP1b chromo inh 85% and BAZ2B inh 24%.
Cc1ccc2c(c1)N(C(=O)N1CCC(C(=O)NCCC3=CCCCC3)CC1)CC(C)O2 (stereo not given) was read as GLS inhibitor -1%, G9a block -9%[59 µM], JMJD2A Tudor -10%, HP1b chromo inh 27% and BAZ2B inh -14%.
Screening CCOc1cccc(-c2nnc3sc(-c4ccco4)nn23)c1 returned GLS inhibitor -1%, G9a block 7.9µM*, JMJD2A Tudor -32%, HP1b chromo inh -11%, L3MBTL1 block 0% and BAZ2B inh 4%.
COC(=O)c1ccc(NC(=O)Cn2c(=O)oc3ccccc32)cc1 was read as GLS inhibitor 0%, G9a block -2%[59 µM], JMJD2A Tudor -11%, HP1b chromo inh 22% and BAZ2B inh -4%.
Nc1sc2c(c1C(=O)NC1CCS(=O)(=O)C1)CCCC2 (stereo not given) was read as GLS inhibitor 2%, G9a block 7.9µM*, JMJD2A Tudor -34%, HP1b chromo inh -6%, L3MBTL1 block -1% and BAZ2B inh -7%.
`C#CCOCCOCCOCCNc1nc(N2CCN(C(=O)CCCCCCCCCCNC(=O)[C@H](CCC(=O)O)n3cc(CCCCCN)nn3)CC2)nc(N2CCN(C(=O)CCCCCCCCCCNC(=O)[C@@H]([C@H](C)O)n3cc(C)nn3)CC2)n1` gave GLS inhibitor 3%, G9a block -8%[2.33 µM], JMJD2A Tudor inconclusive, HP1b chromo inh 16%, L3MBTL1 block -5% and BAZ2B inh -38%.
For Cc1cccc(C)c1NC(=O)Cc1cccs1 the results were GLS inhibitor 1%, G9a block 11%, JMJD2A Tudor -26%, HP1b chromo inh 24%, L3MBTL1 block 1% and BAZ2B inh -31%.
`CCC(C)NC(=O)CSc1nc2n[nH]c(C)c2c(=N)n1-c1cc(Cl)ccc1C` (stereo not given) gave GLS inhibitor 0%, G9a block -8%[59 µM], JMJD2A Tudor -19%, HP1b chromo inh -16% and BAZ2B inh -1%.
Screening Cc1cccc(N2CCN(S(=O)(=O)c3csc(C(N)=O)c3)CC2)c1C returned GLS inhibitor -2%, G9a block inconclusive, JMJD2A Tudor -32%, HP1b chromo inh -3% and BAZ2B inh -25%.
Screening COc1ccc(CCNCC(O)COc2ccc(OC)cc2C(C)(C)C)cc1 (stereo not given) returned GLS inhibitor -23%, G9a block 45µM*, JMJD2A Tudor 3.5µM*, HP1b chromo inh inconclusive and BAZ2B inh 71µM*.
For Cc1cc(C)nc(NNS(=O)(=O)c2ccc(F)c(Cl)c2)n1 the results were GLS inhibitor 14%, G9a block inconclusive, JMJD2A Tudor -31%, HP1b chromo inh 15%, L3MBTL1 block -5% and BAZ2B inh 79µM*.
S=c1nc(-c2cc(Cl)ccc2Cl)[nH][nH]1 was read as GLS inhibitor -11%, G9a block 1.6µM*, JMJD2A Tudor 5µM*, HP1b chromo inh inconclusive, L3MBTL1 block 16% and BAZ2B inh -23%.
Screening Cc1ccc(N2CCN(C(=O)NCc3noc4ccccc34)CC2C)cc1 (stereo not given) returned GLS inhibitor 38%, G9a block -31%[59 µM], JMJD2A Tudor -5%, HP1b chromo inh 55% and BAZ2B inh -30%.
Cc1nc(CSc2nsc(C)c2C#N)cs1 was read as GLS inhibitor -7%, G9a block 17%, JMJD2A Tudor -6%, HP1b chromo inh 9%, L3MBTL1 block 39% and BAZ2B inh 6%.
For Cc1cc(C)cc(C(=O)N2CC(=O)Nc3ccc(C)cc3C2c2ccccc2)c1 (stereo not given) the results were GLS inhibitor 9%, G9a block 2%[59 µM], JMJD2A Tudor -35%, HP1b chromo inh -1% and BAZ2B inh -22%.
For O=c1[nH]c(-c2ccccn2)nc2ccccc12 the results were GLS inhibitor 2%, G9a block 19%, JMJD2A Tudor 56µM*, HP1b chromo inh 40%, L3MBTL1 block inconclusive and BAZ2B inh 45µM*.
